Source: PubChem BioAssay
Unmarked numbers belong to inactive results. No stated cut-off is given here; in the data, active means inhibition above about 33%; inactive means the rest.

Experiment: compounds suppressing VP16-driven luciferase signal – cell-based, luminescence, high throughput, counter-screen for LRH-1 inverse agonist project (AID 651615)
Conditions: Gal4-VP16 luciferase reporter cells, at 3.6 µM, hits give high values

| SMILES | inhibition [%] |
| --- | --- |
| COc1ccc(CCNC(=O)CN2C(=O)C3(OCCCO3)c3ccccc32)cc1OC | -9.46 |
| CC(=O)Nc1ccc(NC(=O)COC(=O)c2c(C)nn(-c3ccccc3)c2C)cc1 | -22.5 |
| CCCOc1ccc(N)cc1N | -3.38 |
| C=CC(=O)Nc1cccc(Oc2ncnc3[nH]cc(-c4cnc5ccccc5c4)c23)c1 | 18.2 |
| CC1CCCC(C)N1C(=O)COC(=O)CCC1CCCC1 (stereo not given) | 2.94 |
| COc1cccc(C2c3cc4c(cc3OC(N3CCOCC3)C2C)OCO4)c1O (stereo not given) | 21.4 |
| O=C(Nc1ccccc1C(=O)NCCCn1ccnc1)c1ccccc1 | -3.84 |
| O=C(Nc1ccc2[nH]c(=O)[nH]c2c1)c1ccc([N+](=O)[O-])o1 | -11.8 |
| O=C(CSc1nc2ccc(F)cc2c(=O)n1-c1ccccc1)Nc1ccc2c(c1)CCC2 | -3.99 |
| Cc1cc(=O)oc2c(C)c(OCC(=O)NC3CC(C)(C)NC(C)(C)C3)ccc12 | -11.2 |
| O=C(COC(=O)C1CCCCC1)NCCc1ccccc1 | -5.95 |
| O=C(NCc1ccc2c(c1)OCO2)c1cc([N+](=O)[O-])ccc1N1CCCCC1 | 30.3 |
| COc1ccc(OC)c(C2C3=C(COC3=O)Nc3cc4c(cc32)OCO4)c1 (stereo not given) | 27.9 |
| O=C1CCN(CCCN2CCC(=O)N(Cc3ccccc3)C2=S)C(=S)N1Cc1ccccc1 | -0.72 |
| O=C(COC(=O)c1ccc(S(=O)(=O)N2CCCC2)cc1)Nc1ccc(N2CCOCC2)cc1 | -7.59 |
